Among the data in PubChem BioAssay (NCI) are growth values, retold here.

Some test systems named below: NCI-H23 lung; NCI-H226 lung; NCI-H322M lung; HOP-62 NSCLC; NCI-H460 lung; NCI-H522 lung; A549/ATCC NSCLC; COLO 205 colon; DU-145 prostate; K-562 leukemia; MALME-3M melanoma; MDA-MB-231 breast; RXF 393 renal; SF-268 CNS; SF-295 CNS; SF-539 CNS; UACC-257 melanoma; M14 melanoma; 786-0 renal.
What all share (assay): NCI-60 one-dose screen, 48 h (100 = growth as untreated, 0 = no growth, -100 = all killed)
What all share (conditions): 10 µM unless noted

The panel holds about 83,000 compounds, 20% with a hit somewhere; the sample as a whole holds those more often.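 Interpretation: 100, growth as untreated; towards 0, rising growth inhibition; 0, no net growth; 0 to -100, cell death. Compounds scoring below 10 were considered active.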 Unmarked numbers belong to inactive results. Active and inactive are the calls of the source.

With `CCCCCCCC/C=C/CCCCCCCC1=NC(C)(C)CN1C(C)C`, the growth in the assay on NCI-H23 lung was -2.44% (active); in the assay with NCI-H226 lung, 61.4%; with NCI-H322M lung, 76.8%; in the assay with HOP-62 NSCLC, -79.6% (active); in the assay with NCI-H460 lung, -45.9% (active); in the assay with NCI-H522 lung it was -57.6% (active). Further, the growth with A549/ATCC NSCLC was 15.7%; with COLO 205 colon, -67.3% (active); in the assay on DU-145 prostate it was 21.9%; with K-562 leukemia, -54.5% (active); with MALME-3M melanoma, -19.5% (active); in the assay with MDA-MB-231 breast, -9.32% (active). The growth with RXF 393 renal was -68.1% (active); in the assay with SF-268 CNS it was 4.16% (active); with SF-295 CNS, 6.07% (active); with SF-539 CNS, 8.28% (active); in the assay with UACC-257 melanoma, 11.1%; with M14 melanoma, -75.3% (active).
Regarding `COc1ncnc2[nH]cc(CN3CCN(c4ccc(F)cc4)CC3)c12`, the growth was 98.4% in the assay with NCI-H23 lung; 103% with NCI-H226 lung; 107% with NCI-H322M lung; 107% in the assay on HOP-62 NSCLC; 108% with NCI-H460 lung; 96.5% with A549/ATCC NSCLC. For the same molecule, the growth with 786-0 renal was 103%; in the assay on COLO 205 colon, 116%; in the assay on DU-145 prostate it was 116%; in the assay on K-562 leukemia, 108%; in the assay with MALME-3M melanoma, 103%; in the assay on MDA-MB-231 breast it was 117%. Also, the growth in the assay on RXF 393 renal is 111%; with SF-268 CNS, 104%; in the assay on SF-295 CNS, 98.1%; in the assay with SF-539 CNS, 108%; in the assay with UACC-257 melanoma, 99.8%; in the assay on M14 melanoma, 106%.
As for `COc1cc(C2C(C#N)=C(N)Oc3cc4c(cc32)OCO4)cc2c1OCO2` (stereo unspecified), the growth is 8.48% (active) in the assay with NCI-H23 lung; 0.662% (active) in the assay on NCI-H226 lung; 44.8% in the assay with NCI-H322M lung; 28.2% in the assay with HOP-62 NSCLC; 12.4% in the assay with NCI-H460 lung; 25.3% in the assay on A549/ATCC NSCLC. Besides, the growth was 31.1% in the assay on 786-0 renal; -42.1% (active) in the assay with COLO 205 colon; 6.37% (active) in the assay with DU-145 prostate; 52.6% in the assay with MALME-3M melanoma; 36.5% with MDA-MB-231 breast; -12.1% (active) in the assay on RXF 393 renal. The growth with SF-268 CNS is 40.3%; in the assay on SF-295 CNS it was 9.43% (active); with SF-539 CNS it was 2.43% (active); in the assay on UACC-257 melanoma, 66.4%; in the assay on M14 melanoma it was -2.77% (active).
For `Clc1ccc(-c2cnc3c(-c4ccnc(N5CCNCC5)c4)cnn3c2)cc1`, the growth in the assay on NCI-H23 lung is -12.3% (active); in the assay with NCI-H226 lung, 115%; with NCI-H322M lung, 23.2%; in the assay on HOP-62 NSCLC it was -37.8% (active); in the assay with NCI-H460 lung, -39.8% (active); in the assay on A549/ATCC NSCLC, 16.7%. In addition, the growth is -70% (active) with 786-0 renal; -57.7% (active) in the assay with COLO 205 colon; 27.6% in the assay with DU-145 prostate; -13.5% (active) in the assay on K-562 leukemia; -37.5% (active) with MALME-3M melanoma; -23.3% (active) with MDA-MB-231 breast. The growth is -32.6% (active) in the assay on RXF 393 renal; -16.2% (active) in the assay with SF-268 CNS; 34.9% in the assay on SF-295 CNS; -82.4% (active) in the assay on SF-539 CNS; -60% (active) with UACC-257 melanoma; -78.8% (active) in the assay on M14 melanoma.
For the molecule `Fc1ccc(-c2nc(-c3ccc(-c4nc5ccc(F)cc5[nH]4)cc3)no2)cc1`, the growth was 67.7% with NCI-H23 lung; 54.9% in the assay with NCI-H226 lung; 70.5% with NCI-H322M lung; 79.6% in the assay with HOP-62 NSCLC; 67.4% with NCI-H460 lung; 75.4% in the assay with A549/ATCC NSCLC. The growth with 786-0 renal is 102%; with COLO 205 colon, 71.6%; in the assay with DU-145 prostate, 39.4%; with K-562 leukemia, 63%; in the assay on MALME-3M melanoma it was 68.3%; in the assay on MDA-MB-231 breast, 74.3%. The growth with RXF 393 renal is 79.8%; with SF-268 CNS it was 66.1%; in the assay on SF-295 CNS, 73.4%; in the assay on SF-539 CNS, 69.2%; with UACC-257 melanoma it was 87.8%; with M14 melanoma it was 62.3%.
With `Clc1cc2nc(-c3ccccc3)c(-c3ccccc3)nc2cc1Cl`, the growth in the assay on NCI-H23 lung was 79.6%; in the assay with NCI-H226 lung it was 89.7%; in the assay with NCI-H322M lung, 106%; in the assay on HOP-62 NSCLC it was 89.9%; in the assay on NCI-H460 lung, 94.8%; in the assay on A549/ATCC NSCLC it was 100%. Moreover, the growth is 103% in the assay with 786-0 renal; 115% in the assay on COLO 205 colon; 103% with DU-145 prostate; 85.8% with MALME-3M melanoma; 88% in the assay on MDA-MB-231 breast; 110% in the assay on RXF 393 renal. In addition, the growth in the assay with SF-268 CNS is 105%; in the assay on SF-295 CNS, 98.7%; with SF-539 CNS, 97.3%; with UACC-257 melanoma it was 111%; with M14 melanoma it was 85.9%.
